Source: PubChem (Broad Institute)
Pf Dd2 growth: P. falciparum Dd2 growth inhibition; SYBR Green, 72 h; hits give low values; activity change, % at 10 µM; hit rate 2.3% among 94,000; AID 1159554; in the data active = activity change below about -80%; inconclusive = no clear call, values can overlap the other calls
T cruzi growth-1: T. cruzi proliferation inhibition. T. cruzi beta-gal in NIH3T3, GalScreen luminescence, 90 h. hit rate 5.9% among 77,000. inhibition, % at 8.34 µM;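 active = mean inhibition above about 93%, with at least 55% of replicates each passing it, limit read from the data, passing the limit was not always enough; inconclusive = only one of those two conditions holds; inactive = neither condition holds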
C diff growth: inhibitors of Clostridium difficile growth; AID 1259249; Clostridium difficile clinical isolate growth, OD600, 24 h; hits give low values; growth activity, negative = inhibition, % at 16 µg/mL (by protocol); hit rate 0.25% among 86,000;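 active = mean growth activity at or below -80% and every replicate also at or below -80%; inconclusive = mean at or below -80% but some replicate above -80%; inactive = mean growth activity above -80%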
T cruzi growth-2: blocks T. cruzi growth in NIH3T3 host cells; shares compounds with T cruzi growth-1; T. cruzi beta-gal in NIH3T3, GalScreen luminescence, 90 h; inhibition, % at 8.35 µM; hit rate 72% among 5,600; AID 651739;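 active = mean replicate inhibition above about 95% and at least 55% of replicates individually reaching it, limit read from the data; inconclusive = only one of the two criteria is met; inactive = neither criterion is met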
T cruzi growth-3: Trypanosoma cruzi proliferation inhibition. T. cruzi beta-gal in NIH3T3, GalScreen luminescence, 90 h. hit rate 21% among 5,600. shares compounds with T cruzi growth-1. inhibition, % at 2.09 µM;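 active = mean inhibition above about 95%, with at least 55% of replicates also reaching it, limit read from the data; inconclusive = meets just one of the two conditions; inactive = meets neither condition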
NIH3T3 tox: kills mouse NIH/3T3 fibroblasts. shares compounds with T cruzi growth-1. NIH/3T3 viability, CellTiter-Glo ATP luminescence, 90 h. cytotoxicity (signal decrease), % at 8.35 µM. hit rate 14% among 5,600. AID 651742;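 active = mean signal decrease across replicates above about 35% based on untreated-well scatter, with enough replicates individually passing, limit read from the data; inconclusive = no rule stated though some were filed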
NIH3T3 tox 2: NIH/3T3 (mouse) viability loss | inhibition, % at 24.9 µM | hit rate 56% among 5,600 | NIH/3T3 viability, CellTiter-Glo ATP luminescence, 90 h | AID 651744 | shares compounds with T cruzi growth-1;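 active = mean loss of cell viability signal at or above a set limit, and enough replicates individually reaching it; inconclusive = meets only the mean limit or only the replicate share; inactive = meets neither condition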
Each line names hits and unclear results; the compound was inactive in the other large screens (follow-up assays come after a bar, where shown). A selection: hits, their analogues and other compounds. The true share with any hit is near 6.8%.

COc1ccccc1NC(=O)N(C)C[C@H]1OCc2ccccc2-c2ccccc2C(=O)N([C@@H](C)CO)C[C@@H]1C	none
C[C@H]1CCCCO[C@H](CN(C)C(=O)Nc2cccc3ccccc23)[C@@H](C)CN([C@@H](C)CO)C(=O)c2cc(NC(=O)Nc3ccc(F)cc3)ccc2O1	none
COc1ccc(S(=O)(=O)N(C)C[C@@H]2Oc3ncc(C#Cc4ccc(C(F)(F)F)cc4)cc3C(=O)N([C@H](C)CO)C[C@@H]2C)cc1	none
O=C(Nc1ccccc1)N1C[C@@H]2[C@H](c3ccccc31)[C@@H](CO)N2CC1CCCC1	none
CN(C)C(=O)c1ccc(-c2ccc([C@H]3[C@H](C#N)N(C(=O)C4CCC4)[C@H]3CO)cc2)cc1	none
COCC(=O)Nc1ccc2c(c1)C(=O)N(C)[C@@H]1CC[C@H](CC(=O)NC3CCCC3)O[C@H]1CO2	none
C[C@@H]1CN([C@H](C)CO)C(=O)c2cc(C#CC(C)(C)O)cnc2O[C@H]1CN(C)C(=O)CC1CC1	none
COc1cccc(NC(=O)N(C)C[C@H]2Oc3cc(C#Cc4ccncc4)ccc3S(=O)(=O)N([C@@H](C)CO)C[C@@H]2C)c1	none
C[C@@H]1CN([C@H](C)CO)S(=O)(=O)c2ccc(/C=C/c3ccccc3)cc2O[C@H]1CN(C)C(=O)Nc1ccc(F)cc1	Pf Dd2 growth -82, T cruzi growth-1 126 | T cruzi growth-2 109 | T cruzi growth-3 inactive | NIH3T3 tox 45 | NIH3T3 tox 2 89
C[C@@H]1CN([C@H](C)CO)C(=O)c2cc(NC(=O)NC3CCCCC3)ccc2O[C@@H](C)CCCCO[C@H]1CN(C)S(=O)(=O)c1ccc(Cl)cc1	none (no result: Pf Dd2 growth)
CCc1cnc(N2[C@@H](C#N)[C@@H](c3ccc(C#CCC4CCCC4)cc3)[C@@H]2CO)s1	T cruzi growth-1 97 | T cruzi growth-2 99 | T cruzi growth-3 111 | NIH3T3 tox inactive | NIH3T3 tox 2 104
N#C[C@@H]1[C@@H](c2ccc(C3=CCCCC3)cc2)[C@H](CO)N1C(=O)c1cccc(F)c1	T cruzi growth-1 100 | T cruzi growth-2 inactive | T cruzi growth-3 inactive | NIH3T3 tox inactive | NIH3T3 tox 2 76
C[C@@H]1CN([C@H](C)CO)S(=O)(=O)c2ccc(-c3ccccc3)cc2O[C@H]1CN(C)Cc1cccnc1	T cruzi growth-1 92 | T cruzi growth-2 inactive | T cruzi growth-3 inactive | NIH3T3 tox 59 | NIH3T3 tox 2 101
CN(C)C(=O)C[C@@H]1C[C@H]2c3cc(NS(=O)(=O)c4ccc(F)cc4)ccc3O[C@H]2[C@@H](CO)O1	T cruzi growth-1 inconclusive | T cruzi growth-2 inactive | T cruzi growth-3 inactive | NIH3T3 tox inactive | NIH3T3 tox 2 inactive
COc1ccc(C(=O)N2C[C@H]3[C@@H](c4ccccc42)[C@H](CO)N3Cc2ccc3c(c2)OCO3)cc1	T cruzi growth-1 inconclusive | T cruzi growth-2 inactive | T cruzi growth-3 inactive | NIH3T3 tox inactive | NIH3T3 tox 2 33
CN(C)c1ccc2c(c1)[C@@H]1C[C@@H](CC(=O)NCc3ccc(Cl)cc3)O[C@H](CO)[C@@H]1O2	none
COc1cccc(S(=O)(=O)Nc2ccc3c(c2)OC[C@@H](C)NC[C@H](C)[C@@H](OC)CN(C)C3=O)c1	none
COc1ccc(S(=O)(=O)N(C)C[C@@H]2Oc3ncc(-c4ccc(F)cc4)cc3C(=O)N([C@H](C)CO)C[C@@H]2C)cc1	none
O=C(C[C@@H]1CC[C@@H]2[C@H](COC[C@H](O)CN2CC2CCCCC2)O1)NCc1ccc(F)cc1	T cruzi growth-1 inconclusive (no result: Pf Dd2 growth) | T cruzi growth-2 inactive | T cruzi growth-3 inactive | NIH3T3 tox inactive | NIH3T3 tox 2 inactive
Cc1noc(C)c1S(=O)(=O)N(C)C[C@H]1Oc2c(NS(=O)(=O)c3ccc(F)cc3)cccc2C(=O)N([C@@H](C)CO)C[C@H]1C	none
O=C(C1CCCCC1)N1CC2(C1)[C@H](c1ccccc1)[C@H](CO)N2CCC(F)(F)F	none (no result: T cruzi growth-1)
CN(C)C(=O)c1cccc(-c2ccc([C@H]3[C@@H](CO)N4CCCCN(C(=O)C5CCC5)C[C@H]34)cc2)c1	T cruzi growth-1 inconclusive | T cruzi growth-2 107 | T cruzi growth-3 inactive | NIH3T3 tox inactive | NIH3T3 tox 2 inactive
OC[C@H]1[C@H](c2ccc(C#Cc3ccccc3F)cc2)[C@H]2CN(CC3CCOCC3)CCCCN21	none
C[C@@H]1CN([C@H](C)CO)C(=O)c2cc(-c3cncnc3)cnc2O[C@H]1CN(C)C(=O)Cc1ccccc1	none (no result: T cruzi growth-1)
Cc1ccc(-c2ccc([C@H]3[C@@H](CO)N4CCCCN(S(=O)(=O)c5ccccc5C)C[C@@H]34)cc2)cc1	none
COc1ccccc1NC(=O)N(C)C[C@@H]1OCc2ccccc2-c2ccccc2C(=O)N([C@H](C)CO)C[C@H]1C	none
CN(C)c1ccc2c(c1)[C@@H]1C[C@H](CC(=O)NCc3ccc(Oc4ccccc4)cc3)O[C@@H](CO)[C@@H]1O2	T cruzi growth-1 153 | T cruzi growth-2 inactive | T cruzi growth-3 inactive | NIH3T3 tox 53 | NIH3T3 tox 2 55
COc1ccc(-c2ccc([C@H]3[C@H](C#N)N(C(=O)C4CCCC4)[C@H]3CO)cc2)cc1	T cruzi growth-1 100 | T cruzi growth-2 inactive | T cruzi growth-3 inactive | NIH3T3 tox inactive | NIH3T3 tox 2 inactive
C[C@@H]1CN([C@H](C)CO)S(=O)(=O)c2ccc(C#Cc3ccc(F)cc3)cc2O[C@@H]1CN(C)C(=O)NC1CCCC1	T cruzi growth-1 114 | T cruzi growth-2 inconclusive | T cruzi growth-3 inactive | NIH3T3 tox inactive | NIH3T3 tox 2 104
CO[C@H]1CN(C)C(=O)c2cc(NS(=O)(=O)c3ccc(C)cc3)ccc2OC[C@@H](C)NC[C@@H]1C	none (no result: C diff growth)
C[C@@H]1CCCCO[C@H](CN(C)C(=O)Nc2ccc(F)cc2)[C@H](C)CN([C@H](C)CO)C(=O)c2cc(NC(=O)c3ccccc3)ccc2O1	Pf Dd2 growth inconclusive, T cruzi growth-1 inconclusive | T cruzi growth-2 102 | T cruzi growth-3 inactive | NIH3T3 tox inactive | NIH3T3 tox 2 inactive
CN1CCN(C(=O)[C@H]2[C@H](CO)[C@H]3Cn4c(cccc4=O)[C@H]3N2Cc2ccccc2F)CC1	none (no result: Pf Dd2 growth)
N#C[C@H]1[C@@H](c2ccc(C3=CCCCC3)cc2)[C@H](CO)N1S(=O)(=O)c1cccc(F)c1	T cruzi growth-1 100 | T cruzi growth-2 100 | T cruzi growth-3 inactive | NIH3T3 tox 45 | NIH3T3 tox 2 103
C[C@@H]1CN([C@H](C)CO)C(=O)c2cc(NC(=O)Nc3cccc4ccccc34)ccc2O[C@@H](C)CCCCO[C@H]1CN(C)Cc1ccncc1	T cruzi growth-1 100 | T cruzi growth-2 107 | T cruzi growth-3 inactive | NIH3T3 tox 36 | NIH3T3 tox 2 47
C[C@H](CO)N1C[C@H](C)[C@@H](CN(C)CC2CCCCC2)OCCCC[C@H](C)Oc2ccc(NC(=O)Nc3ccc(C(F)(F)F)cc3)cc2C1=O	none
C[C@H]1CN([C@@H](C)CO)S(=O)(=O)c2ccc(C#Cc3ccc(F)cc3)cc2O[C@H]1CN(C)C(=O)NC1CCCCC1	none
